In PubChem BioAssay AID1159580 (chemical genetic matrix, 2015):
In all, about 5,500 compounds went through this assay and about 2,000 (36%) were called active. Not shown: some 18% with an inconclusive outcome. Rule as the data show it: active = normalized growth mostly below about 0.91 (no sharp cut-off); inconclusive = no clear call, values can overlap the other calls; inactive = mostly above about 0.92. This is one part of the list.

Experiment: chemical genetic growth profiling, strain panel (AID 1159580);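 also: tested at 20 µM; growth read once vehicle control cultures reached saturation at 30 °C; 1 = growth at the plate median or of vehicle wells; lower values mean less growth of the strain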
Conditions: growth OD

Measured: normalized growth

CN(C)[C@@H]1C(=O)C(C(N)=O)=C(O)[C@@]2(O)C(=O)C3=C(O)c4c(O)cccc4[C@@](C)(O)[C@H]3[C@H](O)[C@@H]12
inactive: S. cerevisiae deletion strains, locus YJR075W, strain HOC1, stronger effect = lower value 1.01 | S. cerevisiae deletion strains, locus YKL009W, strain mrt4, stronger effect = lower value 0.996 | S. cerevisiae deletion strains, locus YKL068W, stronger effect = lower value 0.997 | S. cerevisiae deletion strains, locus YKL085W, strain MDH1 (second series), stronger effect = lower value 0.999 | S. cerevisiae deletion strains, locus YKL085W, strain MDH1, stronger effect = lower value 0.999 | S. cerevisiae deletion strains, locus YKL160W, strain elf1, stronger effect = lower value 1.02 | S. cerevisiae deletion strains, locus YKL190W, strain CNB1, stronger effect = lower value 1.01 | S. cerevisiae deletion strains, locus YKR001C, strain vps1, stronger effect = lower value 0.989 | S. cerevisiae deletion strains, locus YKR026C, strain gcn3, stronger effect = lower value 1.01 | S. cerevisiae deletion strains, locus YKR091W, strain srl3, stronger effect = lower value 1.02 | S. cerevisiae deletion strains, locus YLL001W, strain dnm1, stronger effect = lower value 1.02 | S. cerevisiae deletion strains, locus YLL026W, stronger effect = lower value 1.03 | S. cerevisiae deletion strains, locus YLL041C, strain sdh2, stronger effect = lower value 1.02 | S. cerevisiae deletion strains, locus YLR027C, strain aat2, stronger effect = lower value 1.01 | S. cerevisiae deletion strains, locus YLR039C, strain RIC1, stronger effect = lower value 1.03 | S. cerevisiae deletion strains, locus YLR058C, strain SHM2, stronger effect = lower value 1 | S. cerevisiae deletion strains, locus YLR102C, strain apc9, stronger effect = lower value 0.995 | S. cerevisiae deletion strains, locus YLR113W, strain HOG1, stronger effect = lower value 0.995 | S. cerevisiae deletion strains, locus YLR221C, strain rsa3, stronger effect = lower value 1.01 | S. cerevisiae deletion strains, locus YLR258W, strain gsy2, stronger effect = lower value 1.01 | S. cerevisiae deletion strains, locus YLR262C, strain YPT6 (second series), stronger effect = lower value 0.997 | S. cerevisiae deletion strains, locus YLR262C, strain YPT6, stronger effect = lower value 1.02 | S. cerevisiae deletion strains, locus YLR268W, strain sec22, stronger effect = lower value 0.975 | S. cerevisiae deletion strains, locus YLR320W, strain mms22, stronger effect = lower value 1.01 | S. cerevisiae deletion strains, locus YLR330W, strain CHS5, stronger effect = lower value 1.01 | S. cerevisiae deletion strains, locus YLR342W, strain FKS1 (second series), stronger effect = lower value 0.976 | S. cerevisiae deletion strains, locus YLR342W, strain FKS1, stronger effect = lower value 1 | S. cerevisiae deletion strains, locus YLR357W, strain rsc2, stronger effect = lower value 1 | S. cerevisiae deletion strains, locus YLR370C, strain arc18, stronger effect = lower value 1.02 | S. cerevisiae deletion strains, locus YLR371W, strain rom2, stronger effect = lower value 1 | S. cerevisiae deletion strains, locus YLR384C, strain iki3, stronger effect = lower value 1.02 | S. cerevisiae deletion strains, locus YLR418C, strain cdc73, stronger effect = lower value 0.986 | S. cerevisiae deletion strains, locus YML016C, strain PPZ1, stronger effect = lower value 0.994 | S. cerevisiae deletion strains, locus YML032C, strain rad52, stronger effect = lower value 0.98 | S. cerevisiae deletion strains, locus YML120C, strain ndi1, stronger effect = lower value 1.01 | S. cerevisiae deletion strains, locus YML124C, strain tub3, stronger effect = lower value 1 | S. cerevisiae deletion strains, locus YMR058W, strain fet3, stronger effect = lower value 0.977 | S. cerevisiae deletion strains, locus YMR078C, strain ctf18, stronger effect = lower value 1 | S. cerevisiae deletion strains, locus YMR125W, strain sto1, stronger effect = lower value 1.01 | S. cerevisiae deletion strains, locus YMR129W, stronger effect = lower value 1.01 | S. cerevisiae deletion strains, locus YMR205C, strain PFK2, stronger effect = lower value 1.04 | S. cerevisiae deletion strains, locus YMR223W, strain ubp8, stronger effect = lower value 0.988 | S. cerevisiae deletion strains, locus YMR231W, strain pep5, stronger effect = lower value 1.02 | S. cerevisiae deletion strains, locus YMR307W, strain GAS1, stronger effect = lower value 0.994 | S. cerevisiae deletion strains, locus YNL067W, strain RPL9B, stronger effect = lower value 1.01 | S. cerevisiae deletion strains, locus YNL071W, strain lat1, stronger effect = lower value 1.02 | S. cerevisiae deletion strains, locus YNL128W, strain TEP1, stronger effect = lower value 1.01 | S. cerevisiae deletion strains, locus YNL153C, strain GIM3, stronger effect = lower value 0.998 | S. cerevisiae deletion strains, locus YNL183C, strain NPR1, stronger effect = lower value 0.95 | S. cerevisiae deletion strains, locus YNL209W, strain ssb2, stronger effect = lower value 1.01 | S. cerevisiae deletion strains, locus YNL233W, strain BNI4, stronger effect = lower value 1 | S. cerevisiae deletion strains, locus YNL248C, strain rpa49, stronger effect = lower value 0.966 | S. cerevisiae deletion strains, locus YNL250W, strain rad50, stronger effect = lower value 0.994 | S. cerevisiae deletion strains, locus YNL271C, strain bni1, stronger effect = lower value 0.984 | S. cerevisiae deletion strains, locus YNL298W, strain CLA4, stronger effect = lower value 0.968 | S. cerevisiae deletion strains, locus YNL307C, strain MCK1, stronger effect = lower value 1.01 | S. cerevisiae deletion strains, locus YNL322C, strain KRE1 (second series), stronger effect = lower value 1.01 | S. cerevisiae deletion strains, locus YNL322C, strain KRE1, stronger effect = lower value 1 | S. cerevisiae deletion strains, locus YNR049C, strain mso1, stronger effect = lower value 1.02 | S. cerevisiae deletion strains, locus YNR052C, strain pop2, stronger effect = lower value 0.995 | S. cerevisiae deletion strains, locus YOL006C, strain TOP1, stronger effect = lower value 1.03 | S. cerevisiae deletion strains, locus YOL012C, strain htz1 0.944 | S. cerevisiae deletion strains, locus YOL147C, strain pex11, stronger effect = lower value 0.991 | S. cerevisiae deletion strains, locus YOR001W, strain rrp6, stronger effect = lower value 1.04 | S. cerevisiae deletion strains, locus YOR061W, strain CKA2, stronger effect = lower value 1 | S. cerevisiae deletion strains, locus YOR069W, strain VPS5, stronger effect = lower value 1.01 | S. cerevisiae deletion strains, locus YOR070C, strain gyp1, stronger effect = lower value 1.01 | S. cerevisiae deletion strains, locus YOR080W, strain dia2, stronger effect = lower value 1.01 | S. cerevisiae deletion strains, locus YOR083W, strain WHI5, stronger effect = lower value 1.02 | S. cerevisiae deletion strains, locus YOR106W, strain vam3, stronger effect = lower value 1.02 | S. cerevisiae deletion strains, locus YOR136W, strain idh2, stronger effect = lower value 1.01 | S. cerevisiae deletion strains, locus YOR144C, strain elg1, stronger effect = lower value 0.996 | S. cerevisiae deletion strains, locus YOR184W, strain ser1, stronger effect = lower value 1 | S. cerevisiae deletion strains, locus YOR231W, strain MKK1, stronger effect = lower value 0.99 | S. cerevisiae deletion strains, locus YOR265W, strain rbl2, stronger effect = lower value 1.02 | S. cerevisiae deletion strains, locus YOR270C, strain vph1, stronger effect = lower value 1.04 | S. cerevisiae deletion strains, locus YOR290C, strain snf2, stronger effect = lower value 1 | S. cerevisiae deletion strains, locus YOR316C, strain cot1, stronger effect = lower value 1.01 | S. cerevisiae deletion strains, locus YPL051W, strain arl3, stronger effect = lower value 0.995 | S. cerevisiae deletion strains, locus YPL055C, strain LGE1, stronger effect = lower value 1.02 | S. cerevisiae deletion strains, locus YPL078C, strain atp4, stronger effect = lower value 1.03 | S. cerevisiae deletion strains, locus YPL106C, strain sse1, stronger effect = lower value 1.02 | S. cerevisiae deletion strains, locus YPL240C, strain hsp82, stronger effect = lower value 1.03 | S. cerevisiae deletion strains, locus YPL241C, strain CIN2, stronger effect = lower value 1 | S. cerevisiae deletion strains, locus YPL256C, strain CLN2, stronger effect = lower value 0.991 | S. cerevisiae deletion strains, locus YPR119W, strain clb2, stronger effect = lower value 1 | S. cerevisiae deletion strains, locus YPR141C, strain kar3, stronger effect = lower value 0.995 | S. cerevisiae deletion strains, locus YPR163C, strain tif3, stronger effect = lower value 1 | S. cerevisiae deletion strains, locus YPR167C, strain met16, stronger effect = lower value 1 | S. cerevisiae deletion strains, strain wtn01, stronger effect = lower value 0.985 | S. cerevisiae strains, strain wild type, stronger effect = lower value 1
